{"source": "ChEMBL document CHEMBL1961873", "about": "“Compounds: GSK PKIS; Assays: Nanosyn kinase panel” (2012)", "key": {"[1]": {"target": "Dual specificity protein kinase TTK (Homo sapiens) (UniProt P33981)", "conditions": "at 0.1 µM"}, "[2]": {"test_system": "Receptor-type tyrosine-protein kinase FLT3 (Homo sapiens), P36888 [D835Y]", "conditions": "at 1 µM"}, "[3]": {"target": "Vascular endothelial growth factor receptor 3 (Homo sapiens) (UniProt P35916)", "sequence (P35916 whole entry)": "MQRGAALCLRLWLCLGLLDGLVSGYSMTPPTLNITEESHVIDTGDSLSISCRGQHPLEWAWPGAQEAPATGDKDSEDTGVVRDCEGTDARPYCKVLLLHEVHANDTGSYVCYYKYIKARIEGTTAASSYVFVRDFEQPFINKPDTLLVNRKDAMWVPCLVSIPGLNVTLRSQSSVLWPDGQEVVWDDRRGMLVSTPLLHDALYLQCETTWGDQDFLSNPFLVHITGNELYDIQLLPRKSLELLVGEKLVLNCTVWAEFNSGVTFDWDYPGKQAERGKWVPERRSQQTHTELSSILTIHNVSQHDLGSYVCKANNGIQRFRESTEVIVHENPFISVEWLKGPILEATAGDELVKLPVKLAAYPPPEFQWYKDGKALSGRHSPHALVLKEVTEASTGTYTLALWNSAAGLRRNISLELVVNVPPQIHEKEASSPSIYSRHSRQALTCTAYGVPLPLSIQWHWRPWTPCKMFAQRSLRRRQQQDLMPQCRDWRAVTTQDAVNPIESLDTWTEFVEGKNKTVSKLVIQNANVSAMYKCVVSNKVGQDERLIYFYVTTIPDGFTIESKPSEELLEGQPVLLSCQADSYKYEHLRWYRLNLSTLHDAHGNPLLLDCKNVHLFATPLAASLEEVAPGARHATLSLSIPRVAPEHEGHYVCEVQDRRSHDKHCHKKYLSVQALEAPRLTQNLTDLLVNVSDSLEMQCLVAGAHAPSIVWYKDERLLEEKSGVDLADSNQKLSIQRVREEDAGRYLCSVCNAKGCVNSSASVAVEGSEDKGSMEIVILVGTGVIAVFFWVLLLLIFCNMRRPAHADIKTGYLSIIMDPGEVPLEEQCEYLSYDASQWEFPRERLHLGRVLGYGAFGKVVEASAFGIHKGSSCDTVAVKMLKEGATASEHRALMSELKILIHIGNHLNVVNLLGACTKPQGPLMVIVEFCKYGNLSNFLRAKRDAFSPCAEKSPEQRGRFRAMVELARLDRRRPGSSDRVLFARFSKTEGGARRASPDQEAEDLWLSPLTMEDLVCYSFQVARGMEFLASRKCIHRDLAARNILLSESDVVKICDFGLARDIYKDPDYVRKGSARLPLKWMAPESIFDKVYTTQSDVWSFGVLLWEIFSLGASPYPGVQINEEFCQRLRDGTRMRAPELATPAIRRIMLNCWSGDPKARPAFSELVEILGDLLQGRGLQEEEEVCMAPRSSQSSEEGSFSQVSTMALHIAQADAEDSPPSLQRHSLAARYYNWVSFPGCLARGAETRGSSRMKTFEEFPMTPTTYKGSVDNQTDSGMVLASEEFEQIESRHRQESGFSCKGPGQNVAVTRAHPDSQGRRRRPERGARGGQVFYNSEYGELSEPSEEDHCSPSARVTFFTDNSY", "conditions": "at 0.1 µM"}, "[4]": {"target": "Vascular endothelial growth factor receptor 3 (Homo sapiens) (UniProt P35916)", "conditions": "at 1 µM"}, "[5]": {"target": "Macrophage colony-stimulating factor 1 receptor (Homo sapiens) (UniProt P07333)", "conditions": "at 0.1 µM"}, "[6]": {"target": "Macrophage colony-stimulating factor 1 receptor (Homo sapiens) (UniProt P07333)", "conditions": "at 1 µM"}, "[7]": {"target": "Tyrosine-protein kinase Fyn (Homo sapiens) (UniProt P06241)", "conditions": "at 0.1 µM"}, "[8]": {"target": "Tyrosine-protein kinase Fyn (Homo sapiens) (UniProt P06241)", "conditions": "at 1 µM"}, "[9]": {"target": "Tyrosine-protein kinase HCK (Homo sapiens) (UniProt P08631)", "conditions": "at 0.1 µM"}, "[10]": {"target": "Tyrosine-protein kinase HCK (Homo sapiens) (UniProt P08631)", "conditions": "at 1 µM"}, "[11]": {"target": "Insulin-like growth factor 1 receptor (Homo sapiens) (UniProt P08069)", "conditions": "at 0.1 µM"}, "[12]": {"target": "Insulin-like growth factor 1 receptor (Homo sapiens) (UniProt P08069)", "conditions": "at 1 µM"}, "[13]": {"target": "Insulin receptor (Homo sapiens) (UniProt P06213)", "conditions": "at 0.1 µM"}, "[14]": {"target": "Insulin receptor (Homo sapiens) (UniProt P06213)", "conditions": "at 1 µM"}, "[15]": {"target": "Insulin receptor-related protein (Homo sapiens) (UniProt P14616)", "conditions": "at 0.1 µM"}, "[16]": {"target": "Insulin receptor-related protein (Homo sapiens) (UniProt P14616)", "conditions": "at 1 µM"}, "[17]": {"target": "Tyrosine-protein kinase ITK/TSK (Homo sapiens) (UniProt Q08881)", "conditions": "at 0.1 µM"}, "[18]": {"target": "Tyrosine-protein kinase ITK/TSK (Homo sapiens) (UniProt Q08881)", "conditions": "at 1 µM"}, "[19]": {"target": "Tyrosine-protein kinase JAK1 (Homo sapiens) (UniProt P23458)", "conditions": "at 0.1 µM"}, "[20]": {"target": "Tyrosine-protein kinase JAK1 (Homo sapiens) (UniProt P23458)", "conditions": "at 1 µM"}, "[21]": {"target": "Tyrosine-protein kinase JAK2 (Homo sapiens) (UniProt O60674)", "conditions": "at 0.1 µM"}, "[22]": {"target": "Tyrosine-protein kinase JAK2 (Homo sapiens) (UniProt O60674)", "conditions": "at 1 µM"}, "[23]": {"target": "Tyrosine-protein kinase JAK3 (Homo sapiens) (UniProt P52333)", "conditions": "at 0.1 µM"}, "[24]": {"target": "Tyrosine-protein kinase JAK3 (Homo sapiens) (UniProt P52333)", "conditions": "at 1 µM"}, "[25]": {"target": "Vascular endothelial growth factor receptor 2 (Homo sapiens) (UniProt P35968)", "conditions": "at 0.1 µM"}, "[26]": {"target": "Vascular endothelial growth factor receptor 2 (Homo sapiens) (UniProt P35968)", "conditions": "at 1 µM"}, "[27]": {"target": "Mast/stem cell growth factor receptor Kit (Homo sapiens) (UniProt P10721)", "sequence (P10721 whole entry)": "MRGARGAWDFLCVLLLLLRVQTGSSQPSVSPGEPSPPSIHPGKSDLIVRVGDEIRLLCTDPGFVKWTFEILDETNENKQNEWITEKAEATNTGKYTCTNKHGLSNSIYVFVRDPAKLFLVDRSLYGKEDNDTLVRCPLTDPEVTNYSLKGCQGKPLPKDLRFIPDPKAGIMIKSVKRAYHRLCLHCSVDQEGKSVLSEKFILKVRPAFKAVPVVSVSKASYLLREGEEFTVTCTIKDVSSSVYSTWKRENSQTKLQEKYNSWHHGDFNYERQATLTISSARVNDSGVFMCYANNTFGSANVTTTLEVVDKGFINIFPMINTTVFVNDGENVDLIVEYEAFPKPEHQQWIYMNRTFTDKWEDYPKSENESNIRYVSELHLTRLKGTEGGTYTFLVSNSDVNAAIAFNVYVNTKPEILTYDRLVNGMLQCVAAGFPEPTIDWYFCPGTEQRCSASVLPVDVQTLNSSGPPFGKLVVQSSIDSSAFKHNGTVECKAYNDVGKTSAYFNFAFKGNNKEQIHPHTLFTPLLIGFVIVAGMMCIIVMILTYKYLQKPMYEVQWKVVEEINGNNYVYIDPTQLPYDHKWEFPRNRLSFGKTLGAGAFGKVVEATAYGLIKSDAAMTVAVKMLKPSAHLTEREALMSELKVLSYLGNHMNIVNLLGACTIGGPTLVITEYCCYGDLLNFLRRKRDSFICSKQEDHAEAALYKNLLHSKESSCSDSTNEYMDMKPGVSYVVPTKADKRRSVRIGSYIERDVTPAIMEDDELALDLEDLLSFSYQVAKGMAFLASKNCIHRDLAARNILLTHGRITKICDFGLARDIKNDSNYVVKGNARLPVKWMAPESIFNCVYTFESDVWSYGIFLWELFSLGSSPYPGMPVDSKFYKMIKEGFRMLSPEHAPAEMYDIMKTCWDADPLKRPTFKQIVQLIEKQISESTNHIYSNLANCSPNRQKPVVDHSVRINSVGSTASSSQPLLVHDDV", "conditions": "at 0.1 µM"}, "[28]": {"target": "Mast/stem cell growth factor receptor Kit (Homo sapiens) (UniProt P10721)", "conditions": "at 1 µM"}, "[29]": {"test_system": "Mast/stem cell growth factor receptor Kit (Homo sapiens), P10721 [D816V]", "sequence (P10721 whole entry D816V)": "as the sequence (P10721 whole entry) above, with D816V counted along it", "conditions": "at 0.1 µM"}, "[30]": {"test_system": "Mast/stem cell growth factor receptor Kit (Homo sapiens), P10721 [D816V]", "conditions": "at 1 µM"}, "[31]": {"test_system": "Mast/stem cell growth factor receptor Kit (Homo sapiens), P10721 [T670I]", "sequence (P10721 whole entry T670I)": "as the sequence (P10721 whole entry) above, with T670I counted along it", "conditions": "at 0.1 µM"}, "[32]": {"test_system": "Mast/stem cell growth factor receptor Kit (Homo sapiens), P10721 [T670I]", "conditions": "at 1 µM"}, "[33]": {"test_system": "Mast/stem cell growth factor receptor Kit (Homo sapiens), P10721 [V560G]", "sequence (P10721 whole entry V560G)": "as the sequence (P10721 whole entry) above, with V560G counted along it", "conditions": "at 0.1 µM"}, "[34]": {"test_system": "Mast/stem cell growth factor receptor Kit (Homo sapiens), P10721 [V560G]", "conditions": "at 1 µM"}, "[35]": {"target": "Tyrosine-protein kinase Lck (Homo sapiens) (UniProt P06239)", "conditions": "at 0.1 µM"}, "[36]": {"target": "Tyrosine-protein kinase Lck (Homo sapiens) (UniProt P06239)", "conditions": "at 1 µM"}, "[37]": {"target": "Leukocyte tyrosine kinase receptor (Homo sapiens) (UniProt P29376)", "conditions": "at 0.1 µM"}, "[38]": {"target": "Leukocyte tyrosine kinase receptor (Homo sapiens) (UniProt P29376)", "conditions": "at 1 µM"}, "[39]": {"target": "Tyrosine-protein kinase Lyn (Homo sapiens) (UniProt P07948)", "sequence (P07948 2-512 limits assumed)": "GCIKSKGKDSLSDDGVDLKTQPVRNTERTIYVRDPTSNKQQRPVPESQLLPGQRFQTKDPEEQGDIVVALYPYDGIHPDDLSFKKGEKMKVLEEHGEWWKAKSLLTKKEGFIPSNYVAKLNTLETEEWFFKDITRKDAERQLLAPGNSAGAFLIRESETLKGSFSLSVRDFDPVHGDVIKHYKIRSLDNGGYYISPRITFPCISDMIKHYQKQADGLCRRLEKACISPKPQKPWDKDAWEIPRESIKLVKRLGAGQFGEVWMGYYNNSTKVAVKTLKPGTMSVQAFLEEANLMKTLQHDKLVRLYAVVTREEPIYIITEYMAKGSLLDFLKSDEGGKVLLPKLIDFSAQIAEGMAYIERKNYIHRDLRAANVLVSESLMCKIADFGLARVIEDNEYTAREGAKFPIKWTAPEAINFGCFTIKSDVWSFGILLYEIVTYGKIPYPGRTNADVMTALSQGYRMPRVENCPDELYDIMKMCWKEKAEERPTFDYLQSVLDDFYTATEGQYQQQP", "conditions": "at 0.1 µM"}, "[40]": {"target": "Tyrosine-protein kinase Lyn (Homo sapiens) (UniProt P07948)", "conditions": "at 1 µM"}, "[41]": {"target": "Tyrosine-protein kinase Lyn (Homo sapiens) (UniProt P07948)", "conditions": "at 0.1 µM", "remark": "listed apart in the source"}, "[42]": {"target": "Tyrosine-protein kinase Lyn (Homo sapiens) (UniProt P07948)", "conditions": "at 1 µM", "remark": "listed apart in the source"}, "[43]": {"target": "Tyrosine-protein kinase Mer (Homo sapiens) (UniProt Q12866)", "conditions": "at 0.1 µM"}, "[44]": {"target": "Tyrosine-protein kinase Mer (Homo sapiens) (UniProt Q12866)", "conditions": "at 1 µM"}, "[45]": {"target": "Hepatocyte growth factor receptor (Homo sapiens) (UniProt P08581)", "conditions": "at 0.1 µM"}, "[46]": {"target": "Hepatocyte growth factor receptor (Homo sapiens) (UniProt P08581)", "conditions": "at 1 µM"}, "[47]": {"target": "Muscle, skeletal receptor tyrosine-protein kinase (Homo sapiens) (UniProt O15146)", "sequence (O15146 whole entry)": "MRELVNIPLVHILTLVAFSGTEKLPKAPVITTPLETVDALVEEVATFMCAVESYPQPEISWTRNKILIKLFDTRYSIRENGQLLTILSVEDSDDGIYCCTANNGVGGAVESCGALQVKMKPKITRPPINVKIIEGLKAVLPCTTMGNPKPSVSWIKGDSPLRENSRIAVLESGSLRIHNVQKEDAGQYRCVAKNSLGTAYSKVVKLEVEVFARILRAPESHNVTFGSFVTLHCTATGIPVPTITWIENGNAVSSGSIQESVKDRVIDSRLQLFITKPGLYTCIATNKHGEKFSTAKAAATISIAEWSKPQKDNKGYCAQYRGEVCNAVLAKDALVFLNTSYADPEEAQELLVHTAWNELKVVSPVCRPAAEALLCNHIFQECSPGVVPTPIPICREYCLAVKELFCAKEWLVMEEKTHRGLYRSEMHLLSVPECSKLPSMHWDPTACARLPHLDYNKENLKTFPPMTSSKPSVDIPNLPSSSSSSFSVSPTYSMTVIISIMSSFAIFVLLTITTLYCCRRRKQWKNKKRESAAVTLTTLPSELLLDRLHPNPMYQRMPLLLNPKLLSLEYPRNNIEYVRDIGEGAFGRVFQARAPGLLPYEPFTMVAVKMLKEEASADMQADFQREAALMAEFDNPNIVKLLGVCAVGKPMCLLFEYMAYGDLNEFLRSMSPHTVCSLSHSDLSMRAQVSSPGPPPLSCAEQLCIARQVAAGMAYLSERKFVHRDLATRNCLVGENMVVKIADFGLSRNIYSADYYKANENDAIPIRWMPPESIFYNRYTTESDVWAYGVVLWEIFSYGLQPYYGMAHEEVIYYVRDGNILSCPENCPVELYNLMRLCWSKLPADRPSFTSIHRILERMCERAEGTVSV", "conditions": "at 0.1 µM"}, "[48]": {"target": "Muscle, skeletal receptor tyrosine-protein kinase (Homo sapiens) (UniProt O15146)", "conditions": "at 1 µM"}, "[49]": {"target": "Platelet-derived growth factor receptor alpha (Homo sapiens) (UniProt P16234)", "sequence (P16234 whole entry)": "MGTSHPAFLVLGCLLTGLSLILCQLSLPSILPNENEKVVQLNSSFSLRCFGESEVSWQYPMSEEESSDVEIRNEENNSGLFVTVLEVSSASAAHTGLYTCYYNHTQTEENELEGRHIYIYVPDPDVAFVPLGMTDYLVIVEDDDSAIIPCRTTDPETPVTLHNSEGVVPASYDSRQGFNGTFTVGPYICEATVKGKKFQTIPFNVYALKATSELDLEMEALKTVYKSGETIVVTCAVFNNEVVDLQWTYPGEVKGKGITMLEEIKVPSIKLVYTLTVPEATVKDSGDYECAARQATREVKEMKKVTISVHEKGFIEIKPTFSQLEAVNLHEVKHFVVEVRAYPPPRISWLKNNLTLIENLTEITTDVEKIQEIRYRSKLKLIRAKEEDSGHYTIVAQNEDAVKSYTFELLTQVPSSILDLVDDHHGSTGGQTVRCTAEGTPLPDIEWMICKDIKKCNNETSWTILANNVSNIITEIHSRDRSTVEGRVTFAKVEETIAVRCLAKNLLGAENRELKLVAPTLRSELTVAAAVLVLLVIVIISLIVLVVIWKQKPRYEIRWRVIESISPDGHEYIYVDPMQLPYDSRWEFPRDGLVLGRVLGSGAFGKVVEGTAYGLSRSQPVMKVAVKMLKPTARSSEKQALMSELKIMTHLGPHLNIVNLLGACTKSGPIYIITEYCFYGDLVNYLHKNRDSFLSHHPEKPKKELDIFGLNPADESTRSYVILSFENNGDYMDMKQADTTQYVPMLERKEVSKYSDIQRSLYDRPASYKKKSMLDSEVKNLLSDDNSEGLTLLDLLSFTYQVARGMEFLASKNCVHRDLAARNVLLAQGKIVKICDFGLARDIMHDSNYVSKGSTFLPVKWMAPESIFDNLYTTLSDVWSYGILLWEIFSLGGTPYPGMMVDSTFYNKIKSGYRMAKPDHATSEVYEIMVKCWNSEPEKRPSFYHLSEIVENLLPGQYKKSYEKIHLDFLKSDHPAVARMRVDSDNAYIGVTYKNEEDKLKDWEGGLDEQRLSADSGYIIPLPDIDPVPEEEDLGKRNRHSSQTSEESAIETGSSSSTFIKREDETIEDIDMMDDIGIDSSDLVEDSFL", "conditions": "at 0.1 µM"}, "[50]": {"target": "Platelet-derived growth factor receptor alpha (Homo sapiens) (UniProt P16234)", "conditions": "at 1 µM"}, "[51]": {"test_system": "Platelet-derived growth factor receptor alpha (Homo sapiens), P16234 [D842V]", "sequence (P16234 whole entry D842V)": "as the sequence (P16234 whole entry) above, with D842V counted along it", "conditions": "at 0.1 µM"}, "[52]": {"test_system": "Platelet-derived growth factor receptor alpha (Homo sapiens), P16234 [D842V]", "conditions": "at 1 µM"}, "[53]": {"test_system": "Platelet-derived growth factor receptor alpha (Homo sapiens), P16234 [T674I]", "sequence (P16234 whole entry T674I)": "as the sequence (P16234 whole entry) above, with T674I counted along it", "conditions": "at 0.1 µM"}, "[54]": {"test_system": "Platelet-derived growth factor receptor alpha (Homo sapiens), P16234 [T674I]", "conditions": "at 1 µM"}, "[55]": {"test_system": "Platelet-derived growth factor receptor alpha (Homo sapiens), P16234 [V561D]", "sequence (P16234 whole entry V561D)": "as the sequence (P16234 whole entry) above, with V561D counted along it", "conditions": "at 0.1 µM"}, "[56]": {"test_system": "Platelet-derived growth factor receptor alpha (Homo sapiens), P16234 [V561D]", "conditions": "at 1 µM"}}, "data": [{"smiles": "CNC(=O)Oc1cc(C)c(/C=C/c2cncc(C(=O)NC)c2)c(C)c1", "values": [{"measurement": "inhibition", "setting": "[1]", "value": 3.53, "unit": "%"}, {"measurement": "inhibition", "setting": "[2]", "value": -6.68, "unit": "%"}, {"measurement": "inhibition", "setting": "[3]", "value": 2.38, "unit": "%"}, {"measurement": "inhibition", "setting": "[4]", "value": 3.06, "unit": "%"}, {"measurement": "inhibition", "setting": "[5]", "value": 4.08, "unit": "%"}, {"measurement": "inhibition", "setting": "[6]", "value": 28.3, "unit": "%"}, {"measurement": "inhibition", "setting": "[7]", "value": 4.17, "unit": "%"}, {"measurement": "inhibition", "setting": "[8]", "value": 32.4, "unit": "%"}, {"measurement": "inhibition", "setting": "[9]", "value": 14.3, "unit": "%"}, {"measurement": "inhibition", "setting": "[10]", "value": 51.1, "unit": "%"}, {"measurement": "inhibition", "setting": "[11]", "value": 6.27, "unit": "%"}, {"measurement": "inhibition", "setting": "[12]", "value": 6.14, "unit": "%"}, {"measurement": "inhibition", "setting": "[13]", "value": 3.13, "unit": "%"}, {"measurement": "inhibition", "setting": "[14]", "value": 3.08, "unit": "%"}, {"measurement": "inhibition", "setting": "[15]", "value": 3.12, "unit": "%"}, {"measurement": "inhibition", "setting": "[16]", "value": 2.02, "unit": "%"}, {"measurement": "inhibition", "setting": "[17]", "value": 0.99, "unit": "%"}, {"measurement": "inhibition", "setting": "[18]", "value": 1.69, "unit": "%"}, {"measurement": "inhibition", "setting": "[19]", "value": 3.98, "unit": "%"}, {"measurement": "inhibition", "setting": "[20]", "value": -1.5, "unit": "%"}, {"measurement": "inhibition", "setting": "[21]", "value": 1.67, "unit": "%"}, {"measurement": "inhibition", "setting": "[22]", "value": 1.34, "unit": "%"}, {"measurement": "inhibition", "setting": "[23]", "value": 0.21, "unit": "%"}, {"measurement": "inhibition", "setting": "[24]", "value": -1.11, "unit": "%"}, {"measurement": "inhibition", "setting": "[25]", "value": -0.28, "unit": "%"}, {"measurement": "inhibition", "setting": "[26]", "value": 4.06, "unit": "%"}, {"measurement": "inhibition", "setting": "[27]", "value": 12.7, "unit": "%"}, {"measurement": "inhibition", "setting": "[28]", "value": 63.5, "unit": "%"}, {"measurement": "inhibition", "setting": "[29]", "value": 4.33, "unit": "%"}, {"measurement": "inhibition", "setting": "[30]", "value": -0.14, "unit": "%"}, {"measurement": "inhibition", "setting": "[31]", "value": 1.64, "unit": "%"}, {"measurement": "inhibition", "setting": "[32]", "value": -1.04, "unit": "%"}, {"measurement": "inhibition", "setting": "[33]", "value": 2.06, "unit": "%"}, {"measurement": "inhibition", "setting": "[34]", "value": 14.4, "unit": "%"}, {"measurement": "inhibition", "setting": "[35]", "value": 6.81, "unit": "%"}, {"measurement": "inhibition", "setting": "[36]", "value": 41, "unit": "%"}, {"measurement": "inhibition", "setting": "[37]", "value": 3.84, "unit": "%"}, {"measurement": "inhibition", "setting": "[38]", "value": 5.56, "unit": "%"}, {"measurement": "inhibition", "setting": "[39]", "value": 13.7, "unit": "%"}, {"measurement": "inhibition", "setting": "[40]", "value": 57.1, "unit": "%"}, {"measurement": "inhibition", "setting": "[41]", "value": 9.47, "unit": "%"}, {"measurement": "inhibition", "setting": "[42]", "value": 52.3, "unit": "%"}, {"measurement": "inhibition", "setting": "[43]", "value": 1.05, "unit": "%"}, {"measurement": "inhibition", "setting": "[44]", "value": 0.84, "unit": "%"}, {"measurement": "inhibition", "setting": "[45]", "value": -2.86, "unit": "%"}, {"measurement": "inhibition", "setting": "[46]", "value": -0.63, "unit": "%"}, {"measurement": "inhibition", "setting": "[47]", "value": 1.43, "unit": "%"}, {"measurement": "inhibition", "setting": "[48]", "value": 4.49, "unit": "%"}, {"measurement": "inhibition", "setting": "[49]", "value": 12.5, "unit": "%"}, {"measurement": "inhibition", "setting": "[50]", "value": 42.2, "unit": "%"}, {"measurement": "inhibition", "setting": "[51]", "value": 2.6, "unit": "%"}, {"measurement": "inhibition", "setting": "[52]", "value": 13.1, "unit": "%"}, {"measurement": "inhibition", "setting": "[53]", "value": 3.98, "unit": "%"}, {"measurement": "inhibition", "setting": "[54]", "value": 4.15, "unit": "%"}, {"measurement": "inhibition", "setting": "[55]", "value": 13.5, "unit": "%"}, {"measurement": "inhibition", "setting": "[56]", "value": 52.3, "unit": "%"}]}]}
